The full data set covers some 8,800 targets. This sample favours those with a hit. About 0.5% of all pairs of compound and target were hits.
Columns and labels:
Assay in all cases: log2 fold change, soluble protein after heating vs DMSO (PISA); higher = thermal stabilisation; K562 lysate, 10 uM; active = over 0.2 and 3.5 SD of the protein, either way, in both replicates (recomputed)
erlotinib = compound: C#Cc1cccc(Nc2ncnc3cc(OCCOC)c(OCCOC)cc23)c1 [erlotinib]
Outline: (§1)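 The values are log-two fold changes in thermal stability compared with solvent controls and come from duplicates. They were obtained by TMTpro 16plex LC-MS/MS, with channel sums equalised, on the supernatant after 21,000xg for 90 min. That supernatant came from crude K562 extract at 1 mg/mL protein treated with 10 μM compound for 30 min, heated for 3 min across 48°C-58°C, pooled and brought to 0.5% NP-40 at 4°C.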

[1] = compound: C/C(=N\NC(=O)C1=CC(=CC=C1)S(=O)(=O)N2CCOCC2)/C3=C(C=CC(=C3)Cl)O
Outline: as §1

[2] = compound: C1=CC(=CC=C1C2=NC3=C(N2)C=C(C=C3)C(=O)N)OC4=CC=C(C=C4)Cl
Outline: as §1

[3] = compound: C1=CC2=C(C=CC(=C2)/C=C\3/C(=O)NC(=NCC4=CC=CS4)S3)N=C1
Outline: as §1

[4] = compound: C1=CC2=NC=CN=C2C=C1/C=C/3\C(=O)NC(=O)S3
Outline: as §1

[5] = compound: C1=CC=C(C=C1)C2=NC(=C(N2)C3=CC=NC=C3)C4=CC(=C(C=C4)Cl)O
Outline: as §1

[6] = compound: C1=CC=C2C(=C1)C3=NNC4=CC=CC(=C43)C2=O
Outline: as §1

[7] = compound: C1CCN(C1)C(=O)NC2=CC=CC(=C2)NC3=NC=C(C(=N3)NCCC4=CN=CN4)Br
Outline: as §1

[8] = compound: C1CN(CCC1(CC2=CC=C(C=C2)Cl)N)C3=NC=NC4=C3C=CN4
Outline: as §1

IRAK-1-4 Inhibitor I = compound: C1COCCN1CCN2C3=CC=CC=C3N=C2NC(=O)C4=CC(=CC=C4)[N+](=O)[O-] [IRAK-1-4 Inhibitor I]
Outline: as §1

ibrutinib = compound: C=CC(=O)N1CCC[C@@H](n2nc(-c3ccc(Oc4ccccc4)cc3)c3c(N)ncnc32)C1 [ibrutinib]
Outline: as §1

[9] = compound: CC(=O)c1cnc2ccc(-c3cc(Cl)c(O)c(Cl)c3)nc2c1N[C@H]1CC[C@H](CN(C)C)CC1
Outline: as §1

ralimetinib = compound: CC(C)(C)Cn1c(N)nc2ccc(-c3[nH]c(C(C)(C)C)nc3-c3ccc(F)cc3)nc21 [ralimetinib]
Outline: as §1

[10] = compound: CC(C)(O)CC(=O)NCCn1ccc2ncnc(Nc3ccc(Oc4cccc(C(F)(F)F)c4)c(Cl)c3)c21
Outline: as §1

[11] = compound: CC(C)C1=C2N=C(C=C(N2N=C1)NCC3=CC=CC=C3)NCCCCCCN
Outline: as §1

[12] = compound: CC1=C(C(CC(=O)N1)C2=CC=C(C=C2)C(F)(F)F)C(=O)NC3=C(C=C4C(=C3)C=NN4)F
Outline: as §1

[13] = compound: CC1=C(C2=C(C=C1)C(=O)C3=CC=CC=C3N2CCCN)C
Outline: as §1

[14] = compound: CC1=C(C=C(C=C1)NC(=O)C2=CC(=CC=C2)C(C)(C)C#N)NC3=CC4=C(C=C3)N=CN(C4=O)C
Outline: as §1

[15] = compound: CC1=C(C=C(C=C1)NC(=O)C2=CC(=CC=C2)N(C)C)NC(=O)C3=CC=C(C=C3)O
Outline: as §1

[16] = compound: CC1=CC=C(C=C1)SC2=C3C=C(SC3=CN=C2)C(=O)N
Outline: as §1

Measured: log2 fold change

XAB2 (UniProt Q9HCS7)
Sequence of UniProt Q9HCS7 (Q9HCS7 whole entry, looked up): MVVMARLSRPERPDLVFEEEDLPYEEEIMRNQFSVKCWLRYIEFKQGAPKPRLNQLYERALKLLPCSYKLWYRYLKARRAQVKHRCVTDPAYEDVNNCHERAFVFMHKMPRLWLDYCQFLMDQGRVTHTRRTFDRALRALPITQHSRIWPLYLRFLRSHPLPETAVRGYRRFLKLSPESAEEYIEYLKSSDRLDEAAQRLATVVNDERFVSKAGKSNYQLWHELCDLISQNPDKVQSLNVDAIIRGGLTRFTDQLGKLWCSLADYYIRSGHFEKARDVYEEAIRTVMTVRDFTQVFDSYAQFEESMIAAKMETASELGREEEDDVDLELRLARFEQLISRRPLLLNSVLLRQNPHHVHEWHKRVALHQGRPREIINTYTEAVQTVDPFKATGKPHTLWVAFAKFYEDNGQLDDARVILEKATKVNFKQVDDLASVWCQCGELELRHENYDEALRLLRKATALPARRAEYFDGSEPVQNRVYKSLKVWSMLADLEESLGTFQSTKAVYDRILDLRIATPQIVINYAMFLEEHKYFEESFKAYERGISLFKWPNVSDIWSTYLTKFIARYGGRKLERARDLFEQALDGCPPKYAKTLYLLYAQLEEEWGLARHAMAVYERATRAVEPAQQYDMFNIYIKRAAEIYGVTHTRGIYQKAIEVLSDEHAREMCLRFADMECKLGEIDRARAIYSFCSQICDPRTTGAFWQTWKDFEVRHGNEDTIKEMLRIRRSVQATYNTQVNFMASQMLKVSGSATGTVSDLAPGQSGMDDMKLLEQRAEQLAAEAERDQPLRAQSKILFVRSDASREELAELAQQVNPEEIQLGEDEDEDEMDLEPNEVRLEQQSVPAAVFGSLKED
inactive: erlotinib 0.049 | [1] -0.088 | [2] -0.012 | [3] 0.076 | [4] 0.093 | [5] 0.012 | [6] -0.041 | [7] 0.071 | [8] -0.014 | IRAK-1-4 Inhibitor I 0.004 | ibrutinib -0.089 | [9] -0.048 | ralimetinib -0.002 | [10] -0.051 | [11] -0.011 | [12] 0.014 | [13] -0.032 | [14] 0.013 | [15] 0.03 | [16] -0.024

ZDHHC18 (UniProt Q9NUE0)
Sequence of UniProt Q9NUE0 (Q9NUE0 whole entry, looked up): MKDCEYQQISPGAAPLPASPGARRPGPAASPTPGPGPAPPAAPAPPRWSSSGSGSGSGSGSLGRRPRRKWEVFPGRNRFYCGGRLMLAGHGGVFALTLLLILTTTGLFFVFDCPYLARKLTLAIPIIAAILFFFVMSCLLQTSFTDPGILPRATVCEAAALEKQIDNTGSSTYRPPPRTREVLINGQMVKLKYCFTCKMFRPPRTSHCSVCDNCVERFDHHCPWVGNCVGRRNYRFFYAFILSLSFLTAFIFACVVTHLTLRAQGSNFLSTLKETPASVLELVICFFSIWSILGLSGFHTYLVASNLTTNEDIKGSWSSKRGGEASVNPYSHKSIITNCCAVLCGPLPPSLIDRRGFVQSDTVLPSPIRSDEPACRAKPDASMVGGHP
inactive: erlotinib 0.265 | [1] -0.057 | [2] -0.371 | [3] -0.052 | [4] -0.135 | [5] 0.004 | [6] 0.038 | [7] -0.022 | [8] 0.075 | IRAK-1-4 Inhibitor I 0.13 | ibrutinib -0.103 | [9] 0.057 | ralimetinib 0.093 | [10] -0.017 | [11] -0.137 | [12] 0.019 | [13] 0.209 | [14] -0.022 | [15] 0.073 | [16] -0.01

VPS4A (UniProt Q9UN37)
Sequence of UniProt Q9UN37 (Q9UN37 whole entry, looked up): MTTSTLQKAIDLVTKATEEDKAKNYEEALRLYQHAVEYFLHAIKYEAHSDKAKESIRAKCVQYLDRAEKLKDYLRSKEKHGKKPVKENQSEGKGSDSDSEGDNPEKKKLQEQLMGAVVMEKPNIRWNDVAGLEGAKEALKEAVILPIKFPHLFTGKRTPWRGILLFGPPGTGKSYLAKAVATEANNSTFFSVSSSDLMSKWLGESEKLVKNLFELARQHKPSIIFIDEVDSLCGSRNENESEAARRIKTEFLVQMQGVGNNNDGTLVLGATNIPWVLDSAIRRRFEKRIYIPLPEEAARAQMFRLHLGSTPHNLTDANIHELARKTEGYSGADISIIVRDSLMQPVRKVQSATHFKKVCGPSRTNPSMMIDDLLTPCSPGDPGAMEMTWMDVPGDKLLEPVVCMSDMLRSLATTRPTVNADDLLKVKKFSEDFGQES
inactive: erlotinib 0.051 | [1] 0.005 | [2] -0.076 | [3] 0.043 | [4] -0.014 | [5] -0.017 | [6] -0.15 | [7] 0.029 | [8] -0.037 | IRAK-1-4 Inhibitor I -0.037 | ibrutinib 0.001 | [9] 0 | ralimetinib 0.013 | [10] 0.035 | [11] 0 | [12] -0.035 | [13] -0.046 | [14] -0.039 | [15] 0.045 | [16] 0.025

WDR91 (UniProt A4D1P6)
Sequence of UniProt A4D1P6 (A4D1P6 whole entry, looked up): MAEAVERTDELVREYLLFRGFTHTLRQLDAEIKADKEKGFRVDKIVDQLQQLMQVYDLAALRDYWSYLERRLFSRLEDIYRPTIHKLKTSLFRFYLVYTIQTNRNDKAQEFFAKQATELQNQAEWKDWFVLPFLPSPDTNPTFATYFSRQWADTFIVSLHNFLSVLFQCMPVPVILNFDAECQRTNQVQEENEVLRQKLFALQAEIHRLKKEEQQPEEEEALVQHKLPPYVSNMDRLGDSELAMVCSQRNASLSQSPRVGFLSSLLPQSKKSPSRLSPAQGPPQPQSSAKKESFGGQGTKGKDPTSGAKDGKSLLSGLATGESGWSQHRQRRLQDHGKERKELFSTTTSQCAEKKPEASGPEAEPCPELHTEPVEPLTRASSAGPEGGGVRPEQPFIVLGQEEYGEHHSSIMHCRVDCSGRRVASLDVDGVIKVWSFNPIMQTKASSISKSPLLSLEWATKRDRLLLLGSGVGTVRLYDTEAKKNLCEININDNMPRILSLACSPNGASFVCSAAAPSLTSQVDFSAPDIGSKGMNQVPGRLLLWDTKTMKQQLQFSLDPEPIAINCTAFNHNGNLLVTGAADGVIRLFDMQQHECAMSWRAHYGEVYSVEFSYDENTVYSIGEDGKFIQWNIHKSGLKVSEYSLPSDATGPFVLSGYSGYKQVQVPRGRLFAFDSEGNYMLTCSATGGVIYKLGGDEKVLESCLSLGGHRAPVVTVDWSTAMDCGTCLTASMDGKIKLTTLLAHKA
inactive: erlotinib 0.02 | [1] 0.04 | [2] -0.019 | [3] 0.038 | [4] -0.034 | [5] 0.002 | [6] 0.019 | [7] -0.011 | [8] -0.007 | IRAK-1-4 Inhibitor I -0.013 | ibrutinib 0.05 | [9] 0.011 | ralimetinib 0.026 | [10] -0.002 | [11] -0.026 | [12] -0.013 | [13] -0.009 | [14] -0.046 | [15] 0.043 | [16] 0.002

XPOT (UniProt O43592)
Sequence of UniProt O43592 (O43592 whole entry, looked up): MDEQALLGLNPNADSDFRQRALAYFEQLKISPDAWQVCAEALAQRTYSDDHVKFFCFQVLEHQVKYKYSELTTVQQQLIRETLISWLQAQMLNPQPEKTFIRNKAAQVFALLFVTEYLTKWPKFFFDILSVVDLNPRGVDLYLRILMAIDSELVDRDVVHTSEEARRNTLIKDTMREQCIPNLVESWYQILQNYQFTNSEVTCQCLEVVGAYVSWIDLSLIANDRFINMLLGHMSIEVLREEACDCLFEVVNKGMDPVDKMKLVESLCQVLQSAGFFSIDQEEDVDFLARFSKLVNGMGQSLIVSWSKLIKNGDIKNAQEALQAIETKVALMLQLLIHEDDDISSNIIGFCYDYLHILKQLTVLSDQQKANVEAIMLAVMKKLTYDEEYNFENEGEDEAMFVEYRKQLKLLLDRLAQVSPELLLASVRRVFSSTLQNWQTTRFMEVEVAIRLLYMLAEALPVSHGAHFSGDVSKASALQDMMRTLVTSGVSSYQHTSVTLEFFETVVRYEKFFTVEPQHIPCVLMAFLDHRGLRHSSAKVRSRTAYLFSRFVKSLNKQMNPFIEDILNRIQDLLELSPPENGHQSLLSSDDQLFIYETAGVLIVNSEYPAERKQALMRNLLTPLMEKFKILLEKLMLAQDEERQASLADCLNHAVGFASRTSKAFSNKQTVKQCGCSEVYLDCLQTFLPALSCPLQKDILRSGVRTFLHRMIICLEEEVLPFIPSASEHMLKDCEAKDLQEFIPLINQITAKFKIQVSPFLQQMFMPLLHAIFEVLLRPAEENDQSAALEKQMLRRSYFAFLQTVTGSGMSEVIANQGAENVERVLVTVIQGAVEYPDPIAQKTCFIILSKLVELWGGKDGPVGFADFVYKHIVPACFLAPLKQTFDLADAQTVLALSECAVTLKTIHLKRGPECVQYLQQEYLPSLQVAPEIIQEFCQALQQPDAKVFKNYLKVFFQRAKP
inactive: erlotinib 0.017 | [1] -0.013 | [2] -0.041 | [3] -0.003 | [4] 0.032 | [5] -0.011 | [6] -0.021 | [7] -0.004 | [8] 0.025 | IRAK-1-4 Inhibitor I 0.016 | ibrutinib -0.012 | [9] 0.009 | ralimetinib 0.006 | [10] -0.038 | [11] -0.014 | [12] 0 | [13] 0.013 | [14] 0.016 | [15] 0.007 | [16] 0.018

USP48 (UniProt Q86UV5)
Sequence of UniProt Q86UV5 (Q86UV5 whole entry, looked up): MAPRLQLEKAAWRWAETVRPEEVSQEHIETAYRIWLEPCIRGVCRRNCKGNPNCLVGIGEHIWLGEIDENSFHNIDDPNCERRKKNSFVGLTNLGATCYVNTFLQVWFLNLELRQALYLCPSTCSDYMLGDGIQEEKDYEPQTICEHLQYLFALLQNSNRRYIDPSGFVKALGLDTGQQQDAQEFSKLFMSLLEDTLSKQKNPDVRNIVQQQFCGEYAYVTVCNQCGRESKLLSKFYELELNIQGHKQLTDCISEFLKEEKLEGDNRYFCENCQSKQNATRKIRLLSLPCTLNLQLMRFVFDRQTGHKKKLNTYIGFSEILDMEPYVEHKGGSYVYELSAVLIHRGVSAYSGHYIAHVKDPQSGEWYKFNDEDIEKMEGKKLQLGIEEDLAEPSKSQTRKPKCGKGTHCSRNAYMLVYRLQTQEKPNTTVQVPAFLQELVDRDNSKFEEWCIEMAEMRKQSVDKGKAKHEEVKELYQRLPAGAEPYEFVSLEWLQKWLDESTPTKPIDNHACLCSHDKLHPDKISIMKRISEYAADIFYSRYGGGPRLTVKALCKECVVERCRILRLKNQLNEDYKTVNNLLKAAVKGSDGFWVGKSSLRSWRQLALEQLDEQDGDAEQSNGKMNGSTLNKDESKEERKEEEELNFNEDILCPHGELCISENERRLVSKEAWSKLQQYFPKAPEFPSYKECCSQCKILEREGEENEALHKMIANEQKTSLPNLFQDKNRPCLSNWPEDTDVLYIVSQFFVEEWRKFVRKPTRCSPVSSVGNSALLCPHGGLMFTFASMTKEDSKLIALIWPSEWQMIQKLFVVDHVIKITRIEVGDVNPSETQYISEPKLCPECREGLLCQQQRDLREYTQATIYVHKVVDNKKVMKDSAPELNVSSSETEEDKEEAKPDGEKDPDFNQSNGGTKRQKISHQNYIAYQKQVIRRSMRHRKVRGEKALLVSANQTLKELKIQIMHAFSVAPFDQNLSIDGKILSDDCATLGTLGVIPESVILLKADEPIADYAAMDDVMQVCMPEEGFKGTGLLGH
inactive: erlotinib 0.022 | [1] 0.001 | [2] -0.015 | [3] -0.051 | [4] 0.006 | [5] 0.001 | [6] 0.049 | [7] -0.033 | [8] 0.013 | IRAK-1-4 Inhibitor I -0.026 | ibrutinib -0.028 | [9] -0.224 | ralimetinib -0.038 | [10] 0.031 | [11] -0.009 | [12] 0.018 | [13] 0 | [14] -0.039 | [15] 0.041 | [16] -0.227

YWHAQ (UniProt P27348)
Sequence of UniProt P27348 (P27348 whole entry, looked up): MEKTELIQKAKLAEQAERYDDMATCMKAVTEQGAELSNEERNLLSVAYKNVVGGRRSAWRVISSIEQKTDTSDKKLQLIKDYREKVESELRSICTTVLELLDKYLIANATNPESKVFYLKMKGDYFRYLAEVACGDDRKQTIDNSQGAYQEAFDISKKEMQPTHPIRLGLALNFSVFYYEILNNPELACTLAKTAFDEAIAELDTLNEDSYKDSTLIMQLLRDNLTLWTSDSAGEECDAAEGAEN
inactive: erlotinib 0.026 | [1] 0.046 | [2] 0.016 | [3] 0.012 | [4] 0.017 | [5] 0.014 | [6] 0.021 | [7] -0.006 | [8] 0.022 | IRAK-1-4 Inhibitor I 0.013 | ibrutinib -0.011 | [9] -0.001 | ralimetinib -0.007 | [10] 0.028 | [11] 0 | [12] -0.054 | [13] 0.007 | [14] -0.001 | [15] 0.01 | [16] 0.01

WDR6 (UniProt Q9NNW5)
inactive: erlotinib 0.001 | [1] 0.01 | [2] 0.002 | [3] 0.026 | [4] -0.01 | [5] 0 | [6] -0.014 | [7] -0.02 | [8] 0.021 | IRAK-1-4 Inhibitor I -0.011 | ibrutinib 0.008 | [9] 0.008 | ralimetinib 0.018 | [10] -0.017 | [11] -0.032 | [12] -0.012 | [13] -0.019 | [14] 0.011 | [15] 0.022 | [16] 0.017

Reference: the supplement of paper PMC10849652
